According to a collection of fitness landscapes (doi:10.1016/j.celrep.2020.107928):
In all, about 81,000 sequences were measured (“one-hybrid fitness for binding NBS DNA”: median about -0.1, highest 2% from about 0.36 on). Many of the other results were omitted from the sample, so the highest values are more common in it than they were.

B1: Caulobacter ParB omega fusion; a variant is named by its letters at X, in order, B8GW30 (parent)
chain: MESVVVGEPGMSEGRRGLGRGLSALLGEVDAAPAQAPGEQLGGSREAPIEILQRNPDQPRRTFREEDLEDLSNSIREKGVLQPILVRPSPDTAGEYQIVAGERAWRAAQRAGLKTVPIMVRELDDLAVLEIGIIENVQRADLNVLEEALSYKVLMEKFERTQENIAQTIGKSXSHVANXMRLLXLPDEVQSYLVSGELTAXHARAIAAAADPVALAKQIIEGGLSVRETEALARKAPNLSAGKSKGGRPPRVKDTDTQALESDLSSVLGLDVSIDHRGSTGTLTITYATLEQLDDLCNRLTRGI

Variants of: B1
Experiment: one-hybrid fitness for binding NBS DNA (the Noc-binding site; scaled: cognate 1, non-cognate 0); higher = stronger binding
Details: with NBS DNA site
In short: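 Selection: bacterial one-hybrid in E. coli USO, HIS3 reporter with the site 19 bp from the promoter, 48 hours at 37°C on M9-minus-histidine plus 0.1 mM IPTG and 5 mM 3-AT. Libraries were Caulobacter ParB with four randomised specificity codons, sequenced on Illumina before and after selection. Fitness is the rescaled log change in variant-to-wild-type read ratio, anchored to the cognate and non-cognate sites.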

| Variant | one-hybrid fitness for binding NBS DNA |
| --- | --- |
| IART | ≤ 0.2 |
| NTSG | ≤ 0.2 |
| NVYS | ≤ 0.2 |
| KVTC | ≤ 0.2 |
| QPTP | ≤ 0.2 |
| RWEY | ≤ 0.2 |
| ARSD | ≤ 0.2 |
| RCSW | ≤ 0.2 |
| RTAH | ≤ 0.2 |
| RTFR | 0.441 |
| RTFS | 0.339 |
| RTFN | ≤ 0.2 |
| RTAN | ≤ 0.2 |
| RTAR | 0.548 |
| VCRV | ≤ 0.2 |
| RISE | ≤ 0.2 |
| TSIF | ≤ 0.2 |
| HHVS | ≤ 0.2 |
| SALW | ≤ 0.2 |
| HAHM | ≤ 0.2 |
| QQMP | ≤ 0.2 |
| QQMR | 0.584 |
| QQMD | ≤ 0.2 |
| QQMN | ≤ 0.2 |

| Variant | one-hybrid fitness for binding NBS DNA |
| --- | --- |
| QQMT | 0.499 |
| QQMS | 0.368 |
| QQMK | ≤ 0.2 |
| QQMF | ≤ 0.2 |
| QQMH | 0.222 |
| TPTE | ≤ 0.2 |
| MRFN | ≤ 0.2 |
| SLPK | ≤ 0.2 |
| RCHW | ≤ 0.2 |
| TPGK | ≤ 0.2 |
| QQAT | 0.482 |
| QQAH | 0.284 |
| QQFT | 0.435 |
| QQAD | ≤ 0.2 |
| DQFT | ≤ 0.2 |
| DRLH | ≤ 0.2 |
| NPTI | ≤ 0.2 |
| WVVG | ≤ 0.2 |
| ARKE | ≤ 0.2 |
| GRRW | ≤ 0.2 |
| PTWL | ≤ 0.2 |
| PTTT | ≤ 0.2 |
| ARAA | ≤ 0.2 |
| RHGE | ≤ 0.2 |

| Variant | one-hybrid fitness for binding NBS DNA |
| --- | --- |
| QELE | ≤ 0.2 |
| DGQC | ≤ 0.2 |
| KKKY | ≤ 0.2 |
| RSWM | ≤ 0.2 |
| QCNY | 0.297 |
| QRNY | 0.556 |
| QRPY | ≤ 0.2 |
| QREY | 0.256 |
| QRLY | 0.447 |
| QSCY | ≤ 0.2 |
| QRRY | 0.718 |
| QRCY | 0.508 |
| QSLY | ≤ 0.2 |
| QRDY | 0.289 |
| QPCY | ≤ 0.2 |
| QCLY | ≤ 0.2 |
| HFFC | ≤ 0.2 |
| LYPV | ≤ 0.2 |
| TISM | ≤ 0.2 |
| AKHW | ≤ 0.2 |
| ALKD | ≤ 0.2 |
| SPCC | ≤ 0.2 |
| WADF | ≤ 0.2 |
| RNVM | ≤ 0.2 |

| Variant | one-hybrid fitness for binding NBS DNA |
| --- | --- |
| SLWP | ≤ 0.2 |
| MHGS | ≤ 0.2 |
| FLKC | ≤ 0.2 |
| NLKN | ≤ 0.2 |
| QPHY | ≤ 0.2 |
| QCSY | 0.22 |
| QRHY | 0.553 |
| QCGY | 0.3 |
| QRWY | 0.289 |
| QPGY | ≤ 0.2 |
| QRYY | 0.433 |
| QRIY | 0.271 |
| QRSY | 0.477 |
| QPSY | ≤ 0.2 |
| QCHY | 0.258 |
| QRGY | 0.571 |
| KKIT | ≤ 0.2 |
| QYVI | ≤ 0.2 |
| PAGP | ≤ 0.2 |
| AGDQ | ≤ 0.2 |
| RWTS | ≤ 0.2 |
| MTVE | ≤ 0.2 |
| MHPL | ≤ 0.2 |
| NLEL | ≤ 0.2 |

| Variant | one-hybrid fitness for binding NBS DNA |
| --- | --- |
| YEAS | ≤ 0.2 |
| QRKY | 0.699 |
| QRVY | 0.344 |
| QCQY | 0.265 |
| QSQY | ≤ 0.2 |
| QRQY | 0.521 |
| NRKY | ≤ 0.2 |
| GKDL | ≤ 0.2 |
| ARSS | ≤ 0.2 |
| LLLY | ≤ 0.2 |
| CCKR | ≤ 0.2 |
| CRVR | ≤ 0.2 |
| CRRR | 0.373 |
| CRKR | 0.417 |
| CRDR | ≤ 0.2 |
| CRYR | ≤ 0.2 |
| SYHR | ≤ 0.2 |
| CIIR | ≤ 0.2 |
| QLHC | ≤ 0.2 |
| DTYG | ≤ 0.2 |
| LLQA | ≤ 0.2 |
| YPAF | ≤ 0.2 |
| QLRP | ≤ 0.2 |
| QLRN | 0.319 |

| Variant | one-hybrid fitness for binding NBS DNA |
| --- | --- |
| QLRH | 0.452 |
| QLYH | ≤ 0.2 |
| QLYS | 0.252 |
| QLRS | 0.586 |
| EPSE | ≤ 0.2 |
| WYYR | ≤ 0.2 |
| QNWS | ≤ 0.2 |
| TTNM | ≤ 0.2 |
| AGGD | ≤ 0.2 |
| QTFS | 0.391 |
| QTAD | ≤ 0.2 |
| QTFK | ≤ 0.2 |
| QTAS | 0.51 |
| QTFN | ≤ 0.2 |
| QTAM | 0.233 |
| QTAP | ≤ 0.2 |
| QTAN | 0.217 |
| QTAH | 0.401 |
| YQLR | ≤ 0.2 |
| LRHP | ≤ 0.2 |
| REPM | ≤ 0.2 |
| TKNF | ≤ 0.2 |
| SEEG | ≤ 0.2 |
| RKKT | 0.691 |

| Variant | one-hybrid fitness for binding NBS DNA |
| --- | --- |
| RPVT | ≤ 0.2 |
| RKKG | 0.227 |
| RKKQ | 0.242 |
| RKVT | 0.512 |
| RKVP | ≤ 0.2 |
| ILKV | ≤ 0.2 |
| VPFY | ≤ 0.2 |
| NRFR | ≤ 0.2 |
| KCAR | ≤ 0.2 |
| DRFR | ≤ 0.2 |
| KRAR | 0.541 |
| KRFR | 0.469 |
| KPAR | ≤ 0.2 |
| STSG | ≤ 0.2 |
| QKCV | ≤ 0.2 |
| QKVV | ≤ 0.2 |
| QAQV | ≤ 0.2 |
| QPKV | ≤ 0.2 |
| QRVV | 0.272 |
| QKKV | 0.406 |
| QRKV | 0.588 |
| QCKV | 0.479 |
| QRPV | ≤ 0.2 |
| QLKV | 0.342 |

| Variant | one-hybrid fitness for binding NBS DNA |
| --- | --- |
| QAVV | ≤ 0.2 |
| QAKV | 0.393 |
| NHES | ≤ 0.2 |
| WMIP | ≤ 0.2 |
| VPEL | ≤ 0.2 |
| KIDS | ≤ 0.2 |
| YGSP | ≤ 0.2 |
| QTKV | 0.599 |
| QIKV | 0.267 |
| QHVV | ≤ 0.2 |
| QSVV | ≤ 0.2 |
| QTIV | ≤ 0.2 |
| QTVV | ≤ 0.2 |
| QHKV | 0.44 |
| QSKV | 0.398 |
| QMKV | 0.424 |
| QHDV | ≤ 0.2 |
| QMVV | ≤ 0.2 |
| QMNV | ≤ 0.2 |
| TFNG | ≤ 0.2 |
| WQMG | ≤ 0.2 |
| FYPI | ≤ 0.2 |
| VPIG | ≤ 0.2 |
| DNCR | ≤ 0.2 |

| Variant | one-hybrid fitness for binding NBS DNA |
| --- | --- |
| MCLS | ≤ 0.2 |
| LFAP | ≤ 0.2 |
| LAIW | ≤ 0.2 |
| QSFA | ≤ 0.2 |
| QMAA | 0.339 |
| QRAA | 0.617 |
| QHAA | ≤ 0.2 |
| QRFA | 0.494 |
| QPFA | ≤ 0.2 |
| QVCG | ≤ 0.2 |
| AEFL | ≤ 0.2 |
| MPNG | ≤ 0.2 |
| KRHT | 0.651 |
| KPET | ≤ 0.2 |
| KRHP | ≤ 0.2 |
| KCST | ≤ 0.2 |
| KCGT | ≤ 0.2 |
| DRST | ≤ 0.2 |
| KRET | 0.501 |
| KRST | 0.573 |
| KRGT | 0.537 |
| KAET | ≤ 0.2 |
| KRGH | ≤ 0.2 |
| KCHT | ≤ 0.2 |

| Variant | one-hybrid fitness for binding NBS DNA |
| --- | --- |
| LDCV | ≤ 0.2 |
| DSPG | ≤ 0.2 |
| EQLY | ≤ 0.2 |
| TMSQ | ≤ 0.2 |
| VICL | ≤ 0.2 |
| MMNR | ≤ 0.2 |
| KRYT | 0.613 |
| NRCT | ≤ 0.2 |
| KCIT | ≤ 0.2 |
| KRCT | 0.558 |
| KRPT | 0.305 |
| KCYT | ≤ 0.2 |
| KRIT | 0.481 |
| DRYT | ≤ 0.2 |
| KCRT | 0.315 |
| KRCD | ≤ 0.2 |
| KRRT | 0.674 |
| NRRT | ≤ 0.2 |
| FRGT | ≤ 0.2 |
| HAIS | ≤ 0.2 |
| WVIG | ≤ 0.2 |
| TARF | ≤ 0.2 |
| LMCG | ≤ 0.2 |
| PVMR | ≤ 0.2 |

| Variant | one-hybrid fitness for binding NBS DNA |
| --- | --- |
| SKSN | ≤ 0.2 |
| CRIR | ≤ 0.2 |
| HDNF | ≤ 0.2 |
| TALC | ≤ 0.2 |
| MHTW | ≤ 0.2 |
| KPWT | ≤ 0.2 |
| KRQT | 0.513 |
| KRQP | ≤ 0.2 |
| KRLT | 0.469 |
| NRWT | ≤ 0.2 |
| KCQT | ≤ 0.2 |
| KCLT | ≤ 0.2 |
| KPLT | ≤ 0.2 |
| KRWT | 0.669 |
| ELNV | ≤ 0.2 |
| NLKK | ≤ 0.2 |
| FRPG | ≤ 0.2 |
| HKCG | ≤ 0.2 |
| PFLC | ≤ 0.2 |
| RHPR | ≤ 0.2 |
| RHHP | ≤ 0.2 |
| RHHH | ≤ 0.2 |
| RHLR | 0.329 |
| RHHR | 0.447 |

| Variant | one-hybrid fitness for binding NBS DNA |
| --- | --- |
| RHRR | 0.656 |
| RHWR | 0.256 |
| RHIR | ≤ 0.2 |
| RHQR | 0.448 |
| RHYR | 0.387 |
| EMNR | ≤ 0.2 |
| WDGG | ≤ 0.2 |
| QAEP | ≤ 0.2 |
| ADMS | ≤ 0.2 |
| PVLV | ≤ 0.2 |
| NCEV | ≤ 0.2 |
| SRIS | ≤ 0.2 |
| DRYY | ≤ 0.2 |
| RHSH | ≤ 0.2 |
| RHGP | ≤ 0.2 |
| RHGH | ≤ 0.2 |
| RHSD | ≤ 0.2 |
| RHGR | 0.403 |
| RHSR | 0.448 |
| MNYT | ≤ 0.2 |
| VDVI | ≤ 0.2 |
| YLRS | ≤ 0.2 |
| PAHQ | ≤ 0.2 |
| SSQC | ≤ 0.2 |

| Variant | one-hybrid fitness for binding NBS DNA |
| --- | --- |
| FTTS | ≤ 0.2 |
| SMHC | ≤ 0.2 |
| QTYS | 0.507 |
| QTPS | 0.314 |
| QTCS | 0.495 |
| QTCP | ≤ 0.2 |
| QTCN | ≤ 0.2 |
| QTIH | 0.221 |
| QSLS | 0.263 |
| QCLS | 0.382 |
| QTIS | 0.398 |
| QPLS | ≤ 0.2 |
| QTIP | ≤ 0.2 |
| CPTM | ≤ 0.2 |
| DVLM | ≤ 0.2 |
| WVEG | ≤ 0.2 |
| TFRM | ≤ 0.2 |
| MYPF | ≤ 0.2 |
